NOD2 RIPK2 PPI = NOD2-RIPK2 binding disruptors in cells, primary screen, fluorescence, CHO cells, BLA complementation; hit rate 0.38% among 360,000; inhibition, % at 4.98 µM; CCF4 ratio; AID 624267, 2012; in the data active = inhibition above about 21%;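 also: 0% = vehicle only and 100% = reference blocker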
TMEM16A act = TMEM16A chloride channel activators or potentiators, primary screen, cell-based, HTS; Anoctamin-1 (Mus musculus), Q8BHY3; HEK293 TMEM16A/YFP-H148Q/I152L, iodide quench fluorescence; hits give low values; B-score at 10 µM; hit rate 0.3% among 340,000; AID 623877, 2012;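 active = fluorescence-ratio B-score plate-corrected deviation score at least 3 library SD below zero, with starting fluorescence score within 5 deviations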;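 also: channel opened by trigger with iodide after compound preincubation; score built on the fluorescence ratio of max minus min over baseline; more negative score means more quench and so TMEM16A activation or potentiation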
TMEM16A inh = TMEM16A chloride channel inhibitors, primary screen, cell-based, HTS. HEK293 TMEM16A/YFP iodide influx fluorescence, ionomycin. Anoctamin-1 (Mus musculus), Q8BHY3. hit rate 1.2% among 310,000. normalized B-score (activity score, 25-100; higher = stronger inhibition) at 10 µM;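 active = ratio plate-corrected score three or more library SD toward inhibition, starting fluorescence score within five deviations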;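 also: score derived from kinetic fluorescence span divided by baseline fluorescence per well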
TLR9-MyD88 inh = inhibitors of TLR9-MyD88 association in cells, primary screen, cell-based, CHO, BLA complementation, fluorescence; CCF4 FRET ratio; AID 504734, 2011; hit rate 0.21% among 340,000; inhibition, % at 4.98 µM; Toll-like receptor 9 (Homo sapiens) + Myeloid differentiation primary response protein …;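 active = inhibition above the mean over all tested compounds plus 3 SD, cut at about 21% in these data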;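 also: 0% = DMSO only wells and 100% = clavulanate BLA inhibitor control wells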
Target sequence (Q99836 whole entry, looked up): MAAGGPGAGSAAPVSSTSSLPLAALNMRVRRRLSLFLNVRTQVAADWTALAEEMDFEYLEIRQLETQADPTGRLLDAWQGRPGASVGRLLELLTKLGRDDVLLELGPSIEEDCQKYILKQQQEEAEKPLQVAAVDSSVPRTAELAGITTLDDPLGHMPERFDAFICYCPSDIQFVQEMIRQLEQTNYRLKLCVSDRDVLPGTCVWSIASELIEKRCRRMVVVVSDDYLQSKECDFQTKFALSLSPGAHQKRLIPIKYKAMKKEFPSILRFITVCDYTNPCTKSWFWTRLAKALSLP
Target sequence (Q9NR96 whole entry, looked up): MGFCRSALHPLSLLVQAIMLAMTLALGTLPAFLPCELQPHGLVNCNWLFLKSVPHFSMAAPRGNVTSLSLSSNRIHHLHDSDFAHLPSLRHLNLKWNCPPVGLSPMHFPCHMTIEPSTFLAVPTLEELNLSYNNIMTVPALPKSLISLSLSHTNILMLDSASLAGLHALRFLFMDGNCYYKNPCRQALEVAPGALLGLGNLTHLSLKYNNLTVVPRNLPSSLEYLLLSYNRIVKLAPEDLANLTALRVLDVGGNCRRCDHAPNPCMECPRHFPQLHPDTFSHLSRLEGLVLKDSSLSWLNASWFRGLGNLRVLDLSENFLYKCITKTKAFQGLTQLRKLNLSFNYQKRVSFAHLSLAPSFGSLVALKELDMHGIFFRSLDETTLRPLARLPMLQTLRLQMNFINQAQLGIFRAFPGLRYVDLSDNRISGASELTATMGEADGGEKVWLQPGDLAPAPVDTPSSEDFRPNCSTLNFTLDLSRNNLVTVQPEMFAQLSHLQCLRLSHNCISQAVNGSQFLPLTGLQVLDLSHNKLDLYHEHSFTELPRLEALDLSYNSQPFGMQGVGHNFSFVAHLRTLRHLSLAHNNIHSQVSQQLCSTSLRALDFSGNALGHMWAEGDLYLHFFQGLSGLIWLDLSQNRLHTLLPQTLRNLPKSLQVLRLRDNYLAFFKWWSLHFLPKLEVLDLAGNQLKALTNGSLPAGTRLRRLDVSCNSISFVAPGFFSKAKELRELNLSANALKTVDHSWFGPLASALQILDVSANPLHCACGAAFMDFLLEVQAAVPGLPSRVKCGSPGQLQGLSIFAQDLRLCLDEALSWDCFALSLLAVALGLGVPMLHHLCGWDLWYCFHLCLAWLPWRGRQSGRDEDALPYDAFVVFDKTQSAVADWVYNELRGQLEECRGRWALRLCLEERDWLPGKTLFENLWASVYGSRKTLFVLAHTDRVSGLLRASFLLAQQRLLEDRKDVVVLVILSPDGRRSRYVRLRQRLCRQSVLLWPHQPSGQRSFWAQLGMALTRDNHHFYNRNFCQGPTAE
TLR4 MyD88 comp = inhibitors of TLR4-MyD88 association in cells, primary screen, cell-based, HeLa CL3-4, BLA complementation, FRET ratio. Toll-like receptor 4 (Homo sapiens) + Myeloid differentiation primary response protein …. HeLa CL3-4 TLR4/MyD88 BLA complementation. inhibition, % at 8.4 µM. hit rate 0.18% among 200,000. AID 861, 2007; in the data active = inhibition above about 25%;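 also: 0% = vehicle and 100% = reference inhibitor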
GRK2 aptamer HTS = compounds blocking aptamer binding on GRK2 – biochemical, human GRK2, bead flow cytometry, HTS, primary screen; Beta-adrenergic receptor kinase 1 (Homo sapiens), P25098; FAM-aptamer displacement from GRK2; inhibition of aptamer binding, % at 10 µM; hit rate 0.59% among 330,000; AID 488847, 2010;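 active = inhibition of aptamer binding above 40%, roughly 3 SD of noise, on plates passing a quality check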;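 also: median bead fluorescence of bound FAM aptamer so fluorescent compounds give negative values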
* = called active by the depositor; i = inactive; / = not tested or not shown. Rows were chosen to be rich in hits. Some 2.2% of all compounds tested hit in one or more screens of this group.

SMILES | NOD2 RIPK2 PPI | TMEM16A act | TMEM16A inh | TLR9-MyD88 inh | TLR4 MyD88 comp | GRK2 aptamer HTS
COc1ccc(-c2csc(C(NC(C)=O)c3cccc(F)c3)n2)cc1 (stereo unspecified) | -13.3 | / | / | / | / | /
COC(=O)c1c(C)[nH]c(C)c1-c1ccc(C)cc1 | -10.7 | i | i | 1.6 | 1.8 | 1.0
COc1ccc(-c2cc(C(=O)NN)[nH]n2)cc1 | -1.8 | i | i | 16.7 | -6.5 | 0.0
Cn1c(=O)[nH]c(=O)c2c1nc(NCCc1ccccc1)n2CC(O)COc1ccccc1 (stereo unspecified) | 8.0 | -51* | i | -4.8 | -2.7 | 3.0
CCCNC(=O)C[C@H]1CC[C@@H]2[C@H](COC[C@@H](O)CN2C(=O)c2ccccn2)O1 | 1.2 | / | / | / | / | /
O=C1[C@@H](Oc2ccccc2)[C@@H](c2ccccc2)N1c1ccccc1 | 6.6 | i | / | -5.9 | / | 41.0*
CCS(=O)(=O)n1nc(-c2ccc(Cl)cc2)nc1SCc1ccccc1 | / | / | 25* | / | 9.1 | 1.0
NNS(=O)(=O)c1ccc(N2CCCC2=O)c([N+](=O)[O-])c1 | -7.5 | i | i | 7.0 | 1.7 | 0.0
COCCNC(=O)C1(C)CCCN(C(=O)c2cc(F)cc(F)c2)C1 (stereo unspecified) | 0.2 | / | / | / | / | /
CCCN1C2CCCC1CC(NC(=O)c1ccccc1OC)C2 (stereo unspecified) | -1.0 | i | 100* | -11.9 | / | 3.0
CCOC(=O)c1c(C)cc2c(CO)n[nH]c(=O)c2c1C | 2.2 | / | / | -5.9 | / | /
O=S(=O)(Nc1ncn[nH]1)c1ccc(Cl)cc1 | -4.3 | i | i | 3.3 | -8.1 | 0.0
COC(=O)C[C@H]1C=C[C@H](NC(=O)c2cccc(F)c2)[C@@H](CO)O1 | -7.0 | / | / | / | / | /
O=C(Nc1nnc(-c2ccc3c(c2)CCCC3)o1)C1COc2ccccc2O1 (stereo unspecified) | -2.0 | i | 25* | 1.4 | 15.9 | 0.0
COC(=O)[C@]12CCCCC=C1N(CCc1ccc(OC)c(OC)c1)C(=O)[C@H](CC(=O)NCC1CCCCC1)C2 | 8.8 | / | / | / | / | /
Cc1onc(-c2ccccc2)c1C(=O)Nc1ncc([N+](=O)[O-])s1 | -8.6 | i | 100* | -4.8 | / | 1.0
O=C(CSc1nnc(-c2ccccc2)c2ccccc12)NCCN1C(=O)CSC1=O | -3.7 | i | / | 4.9 | / | 0.0
CC(C)(C)NC(=O)NC(=O)CSc1nnc(COc2ccccc2Cl)o1 | 4.7 | i | 100* | -3.1 | -12.8 | 3.0
CC1CCCN(C2(O)C(=O)Nc3ccc([N+](=O)[O-])cc32)C1 (stereo unspecified) | -6.8 | i | i | 0.1 | / | 0.0
Cc1cc(C)n(CCc2nc(-c3ccc(C(C)(C)C)cc3)cs2)n1 | 6.7 | i | 25* | -10.7 | 1.0 | 0.0
Cc1cccnc1NC(=S)NC(=O)c1cccs1 | 4.7 | i | 25* | -2.4 | 10.1 | 1.0
COc1ccccc1OCCC(=O)Nc1cccc(S(=O)(=O)N2CCCCC2)c1 | -0.5 | i | i | 5.0 | -13.6 | 0.0
CCc1ccc(-c2cn3nc(C)c(C)nc3n2)cc1 | 8.4 | i | i | -1.4 | 26.9* | 5.0
O=C(Nc1ncc([N+](=O)[O-])s1)c1ccc2c(c1)OCO2 | -3.8 | i | 100* | 8.8 | / | 0.0
O=C(Nc1ccccc1)c1ccccc1OCC(O)CN1C(=O)c2ccccc2S1(=O)=O (stereo unspecified) | 0.6 | i | 100* | -1.1 | -4.3 | 0.0
SMILES | NOD2 RIPK2 PPI | TMEM16A act | TMEM16A inh | TLR9-MyD88 inh | TLR4 MyD88 comp | GRK2 aptamer HTS
COc1ccc(CCNC(=O)Cn2nc(C)c3c(C)n(-c4ccccc4)nc3c2=O)c(OC)c1 | -7.5 | -7.87* | i | 3.6 | / | 1.0
N#Cc1cccc(NC(=O)COc2ccc(-n3ccnc3)cc2)c1 | -0.2 | i | 25* | -12.4 | -3.8 | 0.0
Cc1nnc2n(C3CCCCC3)c(=O)c3c4c(sc3n12)COC(C)(C)C4 | -1.6 | -14.7* | i | -5.8 | -16.6 | 2.0
COc1ccc(Cc2noc(CN3CCCN(C4Cc5ccccc5C4)CC3)n2)cc1OC | -2.1 | i | i | 4.9 | -18.9 | 1.0
Cc1sc2ncnc(N3CCN(CCOc4ccc(Cl)cc4)CC3)c2c1C | -3.4 | i | 100* | 4.3 | -1.8 | 0.0
O=C(Nc1ccc2c(c1)OCO2)C1CC(c2ccc(Cl)cc2)=NO1 (stereo unspecified) | 1.4 | i | 100* | 5.7 | 6.0 | 2.0
N#CC1=C(S)N(c2ccccc2)C2(CCCCC2)NC1=O | -3.4 | -5.04* | i | 2.0 | -0.1 | 0.0
COc1cccc(CN(C)C(=O)c2ccc(OCC(=O)Nc3cccc(C(F)(F)F)c3)c(OC)c2)c1 | 9.1 | i | 100* | -0.8 | / | 0.0
O=C(c1ccc(F)cc1Cl)N1CCN(S(=O)(=O)c2cccs2)CC1 | 3.8 | i | i | -11.9 | / | 0.0
O=C1C[C@H]2[C@H](CO)[C@@H](OC(=O)c3ccc(-c4ccccc4)cc3)C[C@H]2O1 | -11.6 | i | 25* | / | / | 0.0
Cc1ccc2c(c1)CO[C@]21O[C@H](CCO)C[C@H](O)[C@H]1O | -3.4 | / | / | -8.2 | / | /
CCC(=O)N(C)CCc1cc2c(c(OC)c1/C=N/NC(=O)c1ccccc1O)OCO2 | -1.7 | i | i | -3.2 | 12.2 | 83.0*
Cc1ccc([N+](=O)[O-])cc1N=Nc1c(-c2ccc([N+](=O)[O-])cc2)[nH]n(C(N)=S)c1=O | -0.8 | -5.44* | / | 8.5 | 6.5 | /
O=C(NC(Nc1nc2ccc([N+](=O)[O-])cc2s1)(C(F)(F)F)C(F)(F)F)c1cccnc1 | 5.0 | i | 100* | -5.0 | -8.6 | 0.0
CCOC(=O)N1N=C(CC)CC1(O)C(F)(F)F (stereo unspecified) | -4.2 | -11.2* | i | -1.2 | 1.1 | 0.0
CN(C)C(=O)c1ccc(NC(=O)c2cccc(S(=O)(=O)N3CCN(Cc4ccccc4)CC3)c2)cc1 | 1.5 | i | / | -0.6 | / | /
CC(=NNC(=S)N1CCN(c2ccccn2)CC1)c1ccccn1 | 3.5 | i | / | -9.8 | / | /
O=C(NNC(=S)Nc1ccc(F)cc1)c1cccc([N+](=O)[O-])c1 | -1.7 | i | i | 3.7 | / | 0.0
CC(C)C(C)NC(=O)CN1C(=O)NC(c2ccccc2)(c2ccccc2)C1=O (stereo unspecified) | -13.7 | i | i | -2.8 | / | 4.0
S=C(Nc1cccc(Cl)c1)Nc1ccccc1Oc1ccccc1 | 3.1 | i | 100* | -1.1 | -3.3 | 2.0
COc1ccc(S(=O)(=O)N2CCC(O)(c3ccc(Cl)cc3)CC2)cc1OC | -3.7 | i | i | -8.8 | / | 0.0
COC(=O)c1c(C)[nH]c(C)c1-c1cccc([N+](=O)[O-])c1 | -5.3 | -7.71* | i | 3.8 | 0.6 | 1.0
CCOC(=O)C(C)Oc1ccc2c(CC)cc(=O)oc2c1C (stereo unspecified) | 15.2 | i | i | -0.4 | 8.4 | 0.0
